Menin-MLL FL inh – displaces fluorescein MLL peptide from human menin. Fluorescence polarization, fluorescein-MLL peptide displacement from menin. FP activity change, % at 61.4 µM. 290,000 tested, under 10 active; active means well fitted curve in the direction sought with a large enough effect in the polarisation, not every such curve was filed as active; inconclusive means small, poorly fitted or top-dose-only effect, or effect the other way, or a change in a side signal; inactive means no such curve, though single readings can be large or run the other way; the % refers to the polarisation; further: % of control where 0% means no effect
RGS12 GoLoco inh – RGS12 GoLoco-Gai1 interaction inhibition | Gai1:RGS12 GoLoco peptide FP, rhodamine, 10 min | Potency, µM (titrated, usually from 61.6 µM), for the others: at the highest dose activity, negative = inhibition, usual class: inhibitors | 0.44% of 230,000 active | P63096 | AID 880; active means well fitted inhibition curve with a large enough effect, not every such curve was filed as active; inactive means no such curve, though single readings can be large or run the other way; further: potency means the concentration at half of the fitted maximal effect; on the % scale 0 is the no-effect control and ±100 the full control effect; nearly all actives have a fitted effect of over 30% in size
Target sequence (P63096 whole entry, looked up): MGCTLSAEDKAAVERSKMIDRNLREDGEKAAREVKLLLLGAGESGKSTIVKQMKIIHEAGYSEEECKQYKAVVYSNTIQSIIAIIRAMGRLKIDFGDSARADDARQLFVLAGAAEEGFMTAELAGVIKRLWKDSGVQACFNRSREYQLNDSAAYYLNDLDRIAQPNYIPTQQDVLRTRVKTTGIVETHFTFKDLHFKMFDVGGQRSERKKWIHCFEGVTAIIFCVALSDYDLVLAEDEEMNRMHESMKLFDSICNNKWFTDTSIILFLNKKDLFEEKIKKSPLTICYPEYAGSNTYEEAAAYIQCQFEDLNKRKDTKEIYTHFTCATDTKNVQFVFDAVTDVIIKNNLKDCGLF
ERG-DNA inh – blocks human ERG Ets domain binding to DNA | fluorescence polarization, His-ERG Ets domain / labelled DNA | P11308 | AID 624246 | Potency, µM (series often up to 76.9 µM), for inactives: at the top dose FP activity, negative = inhibition, most hits filed as inhibitors | 0.028% of 370,000 active; active means well fitted inhibition curve with a large enough effect in the polarisation, with a control signal flat; inconclusive means small, poorly fitted or top-dose-only effect, or effect the other way, or a change in a side signal; inactive means no such curve, though single readings can be large or run the other way; the % refers to the polarisation;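 further: polarization taken with two DNA probes labelled with fluorescein and Texas red; potency means the concentration at half of the fitted maximal effect; % of control where 0% means no effect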
Target sequence (P11308 whole entry, looked up, the tested form may be a part): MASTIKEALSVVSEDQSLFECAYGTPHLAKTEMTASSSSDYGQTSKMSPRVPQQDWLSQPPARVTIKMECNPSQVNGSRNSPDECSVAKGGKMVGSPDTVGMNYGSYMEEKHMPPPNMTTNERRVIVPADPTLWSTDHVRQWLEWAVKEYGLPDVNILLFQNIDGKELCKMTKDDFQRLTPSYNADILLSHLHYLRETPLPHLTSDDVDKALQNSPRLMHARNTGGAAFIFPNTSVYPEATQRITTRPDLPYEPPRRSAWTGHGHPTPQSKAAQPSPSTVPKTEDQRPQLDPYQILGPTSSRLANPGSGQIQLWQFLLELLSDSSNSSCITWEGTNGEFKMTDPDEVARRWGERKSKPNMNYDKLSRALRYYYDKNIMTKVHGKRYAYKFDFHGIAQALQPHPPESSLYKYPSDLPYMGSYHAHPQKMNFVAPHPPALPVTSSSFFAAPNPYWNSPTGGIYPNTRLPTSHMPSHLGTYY
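His-tagged ERG Ets domain (1 uM in the protein solution; 300mM KCl, 50mM Tris-HCl, 1mM EDTA, 1mM DTT, pH 7.5) received compound, then a probe mix of 5 nM fluorescein-DNA and 100nM Texas-615-DNA. Fluorescence polarization was read for both dyes.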
CXXC DNA block – inhibitors of human MLL CXXC domain-DNA interaction; Q03164; MLL-CXXC / FITC-HOXA9 DNA fluorescence polarization; Potency, µM (doses to about 115 µM), for the others: top-dose activity change, negative = inhibition, hits mostly inhibitors; 0.037% of 290,000 active; AID 2662; active means well fitted inhibition curve with a large enough effect in the polarisation, with a control signal flat, not every such curve was filed as active; inconclusive means small, poorly fitted or top-dose-only effect, or effect the other way, or a change in a side signal; inactive means no such curve, though single readings can be large or run the other way; the % refers to the polarisation; further: potency means the concentration at half of the fitted maximal effect
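Fluorescence polarization: 7 uM MLL-CXXC (stock) preincubated 5 min with compounds, then 50 nM fluorescein-HOX-A9 DNA (stock) added; 30 min ambient. Buffer 50 mM Tris-HCl pH 7.5, 50 mM NaCl, 1 mM DTT, 0.05% BSA.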
Menin-MLL TR inh – displaces Texas Red mutant MLL peptide from human menin; O00255; Menin + Texas Red MLL mutant peptide, fluorescence polarization; Potency, µM (highest dose often 61.6 µM), inactives show at the highest dose FP activity change, negative = inhibition, hits mostly inhibitors; 0.23% of 270,000 active; active means well fitted inhibition curve with a large enough effect in the polarisation, with a control signal flat, not every such curve was filed as active; inconclusive means small, poorly fitted or top-dose-only effect, or effect the other way, or a change in a side signal; inactive means no such curve, though single readings can be large or run the other way; the % refers to the polarisation; further: potency means the concentration at half of the fitted maximal effect; % of control where 0% means no effect
* hit, by the source's call; ! = a repeat was not active; [ ] = dose if it differs, or a comment. This excerpt belongs to a sample that is enriched for hits.

What do the screens show for `CC[n+]1cccc(-c2nc3ccccc3s2)c1`?
Menin-MLL FL inh: -2.9; RGS12 GoLoco inh: 10µM*; ERG-DNA inh: 7.4%; CXXC DNA block: -8.3%; Menin-MLL TR inh: 8.6%

What do the screens show for `Oc1cccc(-c2nc3ccccc3s2)c1`?
Menin-MLL FL inh: -0.4; RGS12 GoLoco inh: -2.7%; ERG-DNA inh: 1.5%; CXXC DNA block: -0.5%; Menin-MLL TR inh: 29.6%

Results for N#CCCn1c(=O)c(CCc2ccccc2)nc2cnc(N3CCOCC3)nc21 ?
Menin-MLL FL inh: inconclusive; RGS12 GoLoco inh: 18.2%; Menin-MLL TR inh: 39.8µM*

How did COc1ccc(N=Nc2nc3cc(Br)c(Br)cc3n2C)c(OC)c1 do in these assays?
Menin-MLL FL inh: inconclusive; RGS12 GoLoco inh: 1.58µM*; ERG-DNA inh: -21.3%; CXXC DNA block: inconclusive; Menin-MLL TR inh: -14.0%

What do the screens show for `CCOC(=O)CC1(C)OCC(C[N+]2(C)CCCCC2)O1` (centres undefined)?
Menin-MLL FL inh: -4.1; RGS12 GoLoco inh: 11.2µM*; ERG-DNA inh: -4.8%; CXXC DNA block: 4.3%; Menin-MLL TR inh: 10.1%

Results for Cc1cc2nc3c(=O)[nH]c(=O)nc-3n(CC(O)C(O)C(O)CO)c2cc1C (centres undefined) ?
Menin-MLL FL inh: inconclusive; RGS12 GoLoco inh: 14.1µM*; Menin-MLL TR inh: -2.4%

What do the screens show for `ClC(Cl)Cl`?
Menin-MLL FL inh: -1.0; RGS12 GoLoco inh: 15.8µM*; CXXC DNA block: 13.3%; Menin-MLL TR inh: -0.2%

How did CCn1cc([N+](=O)[O-])c(C(=O)N2N=C(c3ccc4ccccc4c3)CC2c2cc(Br)ccc2O)n1 (centres undefined) do in these assays?
Menin-MLL FL inh: -3.0; RGS12 GoLoco inh: -2.5%; ERG-DNA inh: -1.1%; CXXC DNA block: 18.3%; Menin-MLL TR inh: 11.2µM*

What do the screens show for `C=C1C(n2cnc3c(=O)[nH]c(N)nc32)C[C@H](O)[C@H]1CO` (some centres undefined)?
Menin-MLL FL inh: -1.2; CXXC DNA block: 3.5%; Menin-MLL TR inh: -0.7%

How did CN1C/C(=C/c2ccc(B(O)O)cc2)C(=O)/C(=C/c2ccc(B(O)O)cc2)C1 do in these assays?
Menin-MLL FL inh: 4.9; Menin-MLL TR inh: 26.0%

What do the screens show for `Cc1ccc(CCNC(=O)c2sc3ncccc3c2-n2c(C)ccc2C)cc1`?
ERG-DNA inh: 1.0%

How did CC(=O)c1coc2c1cc(O)c1ccccc12 do in these assays?
Menin-MLL FL inh: 2.5; RGS12 GoLoco inh: 10.5%; ERG-DNA inh: -7.9%; CXXC DNA block: -6.7%; Menin-MLL TR inh: 2.2%

How did COC(=O)C1(C(=O)OC)C[C@H]2CON=C2[C@H]1c1ccccc1 do in these assays?
Menin-MLL FL inh: 2.0; RGS12 GoLoco inh: -0.2%; Menin-MLL TR inh: 2.3%

What do the screens show for `c1cc(-c2cnn3cc(-c4ccc(OCCN5CCCCC5)cc4)cnc23)ccn1`?
Menin-MLL FL inh: -0.5; Menin-MLL TR inh: -3.2%

How did COc1ccc(OC)c(Nc2nc(=O)c3cccnc3s2)c1 do in these assays?
Menin-MLL FL inh: 4.5; RGS12 GoLoco inh: 25.1µM*; ERG-DNA inh: 7.7%; CXXC DNA block: 12.4%; Menin-MLL TR inh: inconclusive

How did O=C1C(O)=C(O)C(=O)C(O)=C1O do in these assays?
Menin-MLL FL inh: -7.7; RGS12 GoLoco inh: 25.1µM*; CXXC DNA block: 10.9%; Menin-MLL TR inh: inconclusive

How did O=C(Nc1ccc(OC(=O)c2ccccc2)c(-c2nc3ccccc3s2)c1)c1ccccc1 do in these assays?
Menin-MLL FL inh: 1.6; RGS12 GoLoco inh: 4.9%; ERG-DNA inh: 1.8%; CXXC DNA block: 51.3%; Menin-MLL TR inh: 17.8µM*

What do the screens show for `COC(=O)c1ccc(CNC(=O)c2ccc(COc3ccccc3)cc2)cc1`?
Menin-MLL FL inh: -27.9; RGS12 GoLoco inh: 10.9%; ERG-DNA inh: 0.5%; CXXC DNA block: 19.4%; Menin-MLL TR inh: 28.2µM*

How did Cc1sc2cc3c(c(C(=O)c4ccccc4)[n+]2c1C)-c1cccc2cccc-3c12 do in these assays?
Menin-MLL FL inh: -0.2; RGS12 GoLoco inh: -10.3%; ERG-DNA inh: 3.2%; CXXC DNA block: inconclusive; Menin-MLL TR inh: -21.2%

Results for CCCOc1ccc(-c2cccc(NS(=O)(=O)c3ccc(CC)cc3)c2)nn1 ?
ERG-DNA inh: 3.1%

How did O=C(CCSCc1cnn(-c2ccccc2)c1-n1cccc1)NCc1ccccc1Cl do in these assays?
ERG-DNA inh: 1.9%

Results for COc1cccc([C@@H]2Oc3ccc(Br)cc3[C@H](O)[C@H]2O)c1 ?
Menin-MLL FL inh: -1.1; RGS12 GoLoco inh: 0.3%; Menin-MLL TR inh: 9.5%

How did CCC(C(=O)O)c1ccccc1 (centres undefined) do in these assays?
Menin-MLL FL inh: -3.9; RGS12 GoLoco inh: 28.2µM*; Menin-MLL TR inh: 1.4%

Results for COc1ccc(C(=O)COC(=O)/C=C/c2ccc(S(=O)(=O)Nc3cccc(S(N)(=O)=O)c3)cc2)cc1 ?
Menin-MLL FL inh: 1.6; RGS12 GoLoco inh: 23.8%; ERG-DNA inh: 27.0%; CXXC DNA block: -0.4%; Menin-MLL TR inh: inconclusive

What do the screens show for `Cc1ccc(C2=CC(c3ccccc3F)n3c(nc4ccccc43)N2)cc1C` (centres undefined)?
ERG-DNA inh: -2.0%

What do the screens show for `Cc1cc(C)nc(Nc2ccc(O)cc2)n1`?
Menin-MLL FL inh: 2.8; ERG-DNA inh: 4.8%; CXXC DNA block: 5.6%; Menin-MLL TR inh: -25.9%

Results for COc1cc2ccc(=O)oc2cc1O ?
Menin-MLL FL inh: inconclusive; RGS12 GoLoco inh: 28.2µM*!; ERG-DNA inh: -1.1%; Menin-MLL TR inh: -2.0%[24.8 µM]

Results for CC1CCN(c2nc3c(S(=O)(=O)c4cccc(Cl)c4)nnn3c3ccsc23)CC1 ?
ERG-DNA inh: -1.0%

What do the screens show for `Cc1cc(O)ccc1N=Cc1c(C(F)(F)F)[nH][nH]c1=O`?
Menin-MLL FL inh: -2.0; RGS12 GoLoco inh: 7.08µM*; ERG-DNA inh: 6.31µM*; CXXC DNA block: -3.0%; Menin-MLL TR inh: inconclusive

What do the screens show for `O=C(/C=C/C#Cc1cccc(NS(=O)(=O)c2ccccc2)c1)NO`?
Menin-MLL FL inh: 7.1; Menin-MLL TR inh: inconclusive

How did Cc1ccc(-c2nc3ccccc3s2)cc1NC(=S)NC(=O)c1cccc2ccccc12 do in these assays?
RGS12 GoLoco inh: 0.6%; ERG-DNA inh: 16.5%; CXXC DNA block: 4.6%; Menin-MLL TR inh: 11.2µM*

How did C[n+]1ccc(/C=C/c2ccc(Br)cc2)cc1 do in these assays?
Menin-MLL FL inh: 1.6; RGS12 GoLoco inh: 20µM*; ERG-DNA inh: 3.5%; CXXC DNA block: -5.5%

What do the screens show for `CC(=O)OC1CC(OC(C)=O)[C@]2(C)C(CC(O)[C@]3(C)C2CC[C@@]2(C)C(c4ccoc4)OC(=O)C4O[C@]432)C1(C)C` (some centres undefined)?
Menin-MLL FL inh: 5.2; RGS12 GoLoco inh: 12.2%; Menin-MLL TR inh: -6.1%

Source: PubChem (National Center for Advancing Translational Sciences (NCATS))
